# Results reported in ChEMBL document CHEMBL1961873, “Compounds: GSK PKIS; Assays: Nanosyn kinase panel” (2012).
# Tests used:
# [1] = biological target: Tyrosine-protein kinase Fyn (Homo sapiens) (UniProt P06241); details: at 1 µM
# [2] = biological target: Tyrosine-protein kinase HCK (Homo sapiens) (UniProt P08631); details: at 0.1 µM
# [3] = biological target: Tyrosine-protein kinase HCK (Homo sapiens) (UniProt P08631); details: at 1 µM
# [4] = biological target: Insulin-like growth factor 1 receptor (Homo sapiens) (UniProt P08069); details: at 0.1 µM
# [5] = biological target: Insulin-like growth factor 1 receptor (Homo sapiens) (UniProt P08069); details: at 1 µM
# [6] = biological target: Insulin receptor (Homo sapiens) (UniProt P06213); details: at 0.1 µM
# [7] = biological target: Insulin receptor (Homo sapiens) (UniProt P06213); details: at 1 µM
# [8] = biological target: Insulin receptor-related protein (Homo sapiens) (UniProt P14616); details: at 0.1 µM
# [9] = biological target: Insulin receptor-related protein (Homo sapiens) (UniProt P14616); details: at 1 µM
# [10] = biological target: T1, Tyrosine-protein kinase ITK/TSK (Homo sapiens) (UniProt Q08881); details: at 0.1 µM
# T1 sequence (whole entry): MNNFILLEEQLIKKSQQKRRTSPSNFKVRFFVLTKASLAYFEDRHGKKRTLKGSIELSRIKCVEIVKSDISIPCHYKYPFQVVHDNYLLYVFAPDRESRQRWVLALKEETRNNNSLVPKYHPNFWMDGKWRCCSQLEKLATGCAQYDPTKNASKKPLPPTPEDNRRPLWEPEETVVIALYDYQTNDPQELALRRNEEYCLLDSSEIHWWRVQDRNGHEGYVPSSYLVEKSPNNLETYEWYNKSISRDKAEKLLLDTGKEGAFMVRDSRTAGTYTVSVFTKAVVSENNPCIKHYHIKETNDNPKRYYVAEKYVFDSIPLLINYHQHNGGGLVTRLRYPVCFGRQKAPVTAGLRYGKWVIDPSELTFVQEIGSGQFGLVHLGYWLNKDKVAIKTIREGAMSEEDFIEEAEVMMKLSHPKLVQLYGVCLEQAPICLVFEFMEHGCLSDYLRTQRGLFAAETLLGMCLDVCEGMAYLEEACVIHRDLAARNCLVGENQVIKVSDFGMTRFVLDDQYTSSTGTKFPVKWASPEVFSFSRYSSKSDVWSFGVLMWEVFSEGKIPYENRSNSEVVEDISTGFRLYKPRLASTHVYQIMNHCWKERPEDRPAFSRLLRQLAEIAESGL
# [11] = biological target: T1, Tyrosine-protein kinase ITK/TSK (Homo sapiens); details: at 1 µM
# [12] = biological target: Tyrosine-protein kinase JAK1 (Homo sapiens) (UniProt P23458); details: at 0.1 µM
# [13] = biological target: Tyrosine-protein kinase JAK1 (Homo sapiens) (UniProt P23458); details: at 1 µM
# [14] = biological target: Tyrosine-protein kinase JAK2 (Homo sapiens) (UniProt O60674); details: at 0.1 µM
# [15] = biological target: Tyrosine-protein kinase JAK2 (Homo sapiens) (UniProt O60674); details: at 1 µM
# [16] = biological target: T2, Tyrosine-protein kinase JAK3 (Homo sapiens) (UniProt P52333); details: at 0.1 µM
# T2 sequence (whole entry): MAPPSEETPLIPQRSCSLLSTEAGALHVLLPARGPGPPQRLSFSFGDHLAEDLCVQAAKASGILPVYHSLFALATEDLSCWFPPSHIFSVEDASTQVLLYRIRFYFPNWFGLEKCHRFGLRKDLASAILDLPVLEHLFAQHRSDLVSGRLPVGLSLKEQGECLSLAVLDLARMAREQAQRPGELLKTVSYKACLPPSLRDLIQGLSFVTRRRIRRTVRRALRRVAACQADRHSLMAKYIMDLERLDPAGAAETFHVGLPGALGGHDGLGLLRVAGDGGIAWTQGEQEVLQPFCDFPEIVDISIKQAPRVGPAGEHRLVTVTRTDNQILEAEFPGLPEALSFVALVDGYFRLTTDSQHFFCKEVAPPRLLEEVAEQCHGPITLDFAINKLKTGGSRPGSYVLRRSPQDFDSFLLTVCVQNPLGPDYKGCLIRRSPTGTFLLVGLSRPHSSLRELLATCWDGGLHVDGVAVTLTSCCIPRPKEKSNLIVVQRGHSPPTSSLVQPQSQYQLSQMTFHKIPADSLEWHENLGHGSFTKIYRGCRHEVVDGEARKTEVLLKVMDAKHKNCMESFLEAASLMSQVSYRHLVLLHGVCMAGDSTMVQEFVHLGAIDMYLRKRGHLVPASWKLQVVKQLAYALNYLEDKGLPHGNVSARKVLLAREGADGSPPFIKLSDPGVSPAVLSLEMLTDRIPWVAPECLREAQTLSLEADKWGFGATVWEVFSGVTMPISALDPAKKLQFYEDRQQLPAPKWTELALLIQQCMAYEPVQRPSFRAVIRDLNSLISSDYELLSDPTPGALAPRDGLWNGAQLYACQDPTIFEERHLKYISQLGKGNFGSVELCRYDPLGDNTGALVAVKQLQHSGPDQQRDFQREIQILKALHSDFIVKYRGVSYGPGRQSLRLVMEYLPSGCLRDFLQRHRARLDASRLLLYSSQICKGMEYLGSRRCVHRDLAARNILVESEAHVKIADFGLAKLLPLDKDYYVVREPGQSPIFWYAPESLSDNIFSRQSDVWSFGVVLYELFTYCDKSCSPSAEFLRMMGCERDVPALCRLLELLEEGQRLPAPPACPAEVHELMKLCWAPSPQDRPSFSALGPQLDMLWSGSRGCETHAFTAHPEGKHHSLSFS
# [17] = biological target: T2, Tyrosine-protein kinase JAK3 (Homo sapiens); details: at 1 µM
# [18] = biological target: Vascular endothelial growth factor receptor 2 (Homo sapiens) (UniProt P35968); details: at 0.1 µM
# [19] = biological target: Vascular endothelial growth factor receptor 2 (Homo sapiens) (UniProt P35968); details: at 1 µM
# [20] = biological target: Mast/stem cell growth factor receptor Kit (Homo sapiens) (UniProt P10721); details: at 0.1 µM;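 also: values are mean inhibition of KIT, from the GSK PKIS dataset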
# Sequence of Tyrosine-protein kinase JAK1 (Homo sapiens) (P23458 whole entry): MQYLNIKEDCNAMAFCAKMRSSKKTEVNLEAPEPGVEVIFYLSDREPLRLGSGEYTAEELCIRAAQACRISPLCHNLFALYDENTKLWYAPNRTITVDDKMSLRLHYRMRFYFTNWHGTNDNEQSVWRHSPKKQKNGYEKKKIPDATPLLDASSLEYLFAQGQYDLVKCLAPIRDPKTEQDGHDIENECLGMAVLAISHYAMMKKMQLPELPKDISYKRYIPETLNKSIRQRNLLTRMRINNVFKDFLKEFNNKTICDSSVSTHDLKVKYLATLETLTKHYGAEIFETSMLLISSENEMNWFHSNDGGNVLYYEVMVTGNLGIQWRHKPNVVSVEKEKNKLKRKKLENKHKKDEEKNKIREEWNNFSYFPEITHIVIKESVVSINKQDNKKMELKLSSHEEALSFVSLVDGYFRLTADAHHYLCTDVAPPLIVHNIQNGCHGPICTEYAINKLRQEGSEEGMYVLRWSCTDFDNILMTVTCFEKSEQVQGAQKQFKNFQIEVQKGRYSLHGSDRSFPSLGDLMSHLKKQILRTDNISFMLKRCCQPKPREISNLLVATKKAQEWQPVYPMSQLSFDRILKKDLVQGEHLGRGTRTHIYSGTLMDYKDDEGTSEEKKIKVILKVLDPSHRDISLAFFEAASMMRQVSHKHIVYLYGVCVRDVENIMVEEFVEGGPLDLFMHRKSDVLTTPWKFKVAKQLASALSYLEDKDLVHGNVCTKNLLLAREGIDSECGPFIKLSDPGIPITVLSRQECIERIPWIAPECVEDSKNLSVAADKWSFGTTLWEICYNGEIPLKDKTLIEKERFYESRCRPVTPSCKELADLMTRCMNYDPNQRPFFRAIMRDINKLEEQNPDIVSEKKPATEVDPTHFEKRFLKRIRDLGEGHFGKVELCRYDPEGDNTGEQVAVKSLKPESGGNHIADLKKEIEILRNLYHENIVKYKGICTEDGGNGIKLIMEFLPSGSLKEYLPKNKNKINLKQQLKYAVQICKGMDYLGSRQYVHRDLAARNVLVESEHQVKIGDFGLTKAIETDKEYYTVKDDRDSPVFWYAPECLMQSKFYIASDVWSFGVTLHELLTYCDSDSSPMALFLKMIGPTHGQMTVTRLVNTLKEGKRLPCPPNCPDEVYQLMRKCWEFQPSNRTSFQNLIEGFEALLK
# Sequence of Insulin receptor (Homo sapiens) (P06213 28-758 limits assumed): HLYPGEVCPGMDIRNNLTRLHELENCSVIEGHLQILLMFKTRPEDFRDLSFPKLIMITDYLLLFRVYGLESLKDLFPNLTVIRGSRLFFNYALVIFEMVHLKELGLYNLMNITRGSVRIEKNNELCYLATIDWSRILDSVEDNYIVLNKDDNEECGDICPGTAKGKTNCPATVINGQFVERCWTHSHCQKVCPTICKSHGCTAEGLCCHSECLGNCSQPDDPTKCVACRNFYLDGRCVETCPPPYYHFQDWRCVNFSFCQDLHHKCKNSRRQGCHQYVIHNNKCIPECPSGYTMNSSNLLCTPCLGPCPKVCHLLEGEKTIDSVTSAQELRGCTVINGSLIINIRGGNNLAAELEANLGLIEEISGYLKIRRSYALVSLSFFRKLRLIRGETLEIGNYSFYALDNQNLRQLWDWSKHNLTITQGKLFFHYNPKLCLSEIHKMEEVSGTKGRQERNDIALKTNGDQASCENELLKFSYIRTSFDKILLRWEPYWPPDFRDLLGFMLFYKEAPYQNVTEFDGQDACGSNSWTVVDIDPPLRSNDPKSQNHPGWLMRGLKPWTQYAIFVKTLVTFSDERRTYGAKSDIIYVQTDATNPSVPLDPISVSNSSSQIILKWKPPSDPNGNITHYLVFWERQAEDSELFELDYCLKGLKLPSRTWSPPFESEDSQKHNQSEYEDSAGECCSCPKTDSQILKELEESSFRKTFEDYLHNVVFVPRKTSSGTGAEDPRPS
# Sequence of Insulin receptor (Homo sapiens) (P06213 763-1382 limits assumed): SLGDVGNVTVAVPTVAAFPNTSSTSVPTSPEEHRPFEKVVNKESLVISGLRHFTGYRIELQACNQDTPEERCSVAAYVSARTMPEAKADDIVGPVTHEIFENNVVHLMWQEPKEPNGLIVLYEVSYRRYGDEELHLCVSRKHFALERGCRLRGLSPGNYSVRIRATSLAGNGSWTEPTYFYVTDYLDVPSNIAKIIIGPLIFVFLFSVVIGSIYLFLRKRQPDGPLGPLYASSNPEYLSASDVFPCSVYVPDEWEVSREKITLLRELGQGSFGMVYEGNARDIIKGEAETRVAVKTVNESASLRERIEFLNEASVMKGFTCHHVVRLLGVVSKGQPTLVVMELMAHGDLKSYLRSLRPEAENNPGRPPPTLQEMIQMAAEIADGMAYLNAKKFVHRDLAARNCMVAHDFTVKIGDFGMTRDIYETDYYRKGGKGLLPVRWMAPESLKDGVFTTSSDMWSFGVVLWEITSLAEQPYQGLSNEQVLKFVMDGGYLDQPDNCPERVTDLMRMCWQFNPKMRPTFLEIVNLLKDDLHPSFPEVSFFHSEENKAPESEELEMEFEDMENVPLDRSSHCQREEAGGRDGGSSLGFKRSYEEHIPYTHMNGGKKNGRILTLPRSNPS
# Sequence of Vascular endothelial growth factor receptor 2 (Homo sapiens) (P35968 whole entry): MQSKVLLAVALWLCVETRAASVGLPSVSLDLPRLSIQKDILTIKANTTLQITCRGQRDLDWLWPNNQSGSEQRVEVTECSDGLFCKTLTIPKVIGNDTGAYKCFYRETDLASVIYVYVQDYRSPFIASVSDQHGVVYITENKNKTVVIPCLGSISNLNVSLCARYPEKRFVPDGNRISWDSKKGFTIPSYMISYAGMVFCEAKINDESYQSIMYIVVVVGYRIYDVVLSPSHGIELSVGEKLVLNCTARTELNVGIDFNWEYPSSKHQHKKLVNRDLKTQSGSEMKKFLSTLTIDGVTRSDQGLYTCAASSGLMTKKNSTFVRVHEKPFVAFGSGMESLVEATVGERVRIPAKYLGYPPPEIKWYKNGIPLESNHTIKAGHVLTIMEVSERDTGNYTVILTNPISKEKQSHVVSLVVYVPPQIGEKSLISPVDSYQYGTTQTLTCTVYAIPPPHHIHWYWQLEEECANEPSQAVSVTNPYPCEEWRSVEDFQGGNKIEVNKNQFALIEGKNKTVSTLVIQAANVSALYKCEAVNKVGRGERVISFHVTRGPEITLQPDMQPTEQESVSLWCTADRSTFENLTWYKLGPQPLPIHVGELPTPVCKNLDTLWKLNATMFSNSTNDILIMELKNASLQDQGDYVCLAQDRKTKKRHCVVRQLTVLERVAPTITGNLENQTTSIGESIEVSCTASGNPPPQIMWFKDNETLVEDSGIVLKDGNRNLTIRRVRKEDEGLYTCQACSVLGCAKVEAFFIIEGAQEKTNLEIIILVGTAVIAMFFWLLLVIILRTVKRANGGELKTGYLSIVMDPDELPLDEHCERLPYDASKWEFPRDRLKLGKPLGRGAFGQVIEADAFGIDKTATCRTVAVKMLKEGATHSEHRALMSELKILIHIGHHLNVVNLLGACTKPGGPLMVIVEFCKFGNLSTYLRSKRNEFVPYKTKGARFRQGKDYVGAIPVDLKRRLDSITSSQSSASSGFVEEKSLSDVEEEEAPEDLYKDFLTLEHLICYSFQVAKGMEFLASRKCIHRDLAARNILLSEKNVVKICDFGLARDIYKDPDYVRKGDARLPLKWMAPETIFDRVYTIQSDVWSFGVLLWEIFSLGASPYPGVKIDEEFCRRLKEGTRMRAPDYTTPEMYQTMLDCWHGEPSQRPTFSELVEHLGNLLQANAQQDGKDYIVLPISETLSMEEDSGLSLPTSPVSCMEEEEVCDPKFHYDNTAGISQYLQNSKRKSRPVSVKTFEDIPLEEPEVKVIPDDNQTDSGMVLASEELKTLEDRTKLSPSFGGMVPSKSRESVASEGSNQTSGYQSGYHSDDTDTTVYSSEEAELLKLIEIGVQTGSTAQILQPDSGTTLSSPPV
# Sequence of Tyrosine-protein kinase HCK (Homo sapiens) (P08631 2-526 limits assumed): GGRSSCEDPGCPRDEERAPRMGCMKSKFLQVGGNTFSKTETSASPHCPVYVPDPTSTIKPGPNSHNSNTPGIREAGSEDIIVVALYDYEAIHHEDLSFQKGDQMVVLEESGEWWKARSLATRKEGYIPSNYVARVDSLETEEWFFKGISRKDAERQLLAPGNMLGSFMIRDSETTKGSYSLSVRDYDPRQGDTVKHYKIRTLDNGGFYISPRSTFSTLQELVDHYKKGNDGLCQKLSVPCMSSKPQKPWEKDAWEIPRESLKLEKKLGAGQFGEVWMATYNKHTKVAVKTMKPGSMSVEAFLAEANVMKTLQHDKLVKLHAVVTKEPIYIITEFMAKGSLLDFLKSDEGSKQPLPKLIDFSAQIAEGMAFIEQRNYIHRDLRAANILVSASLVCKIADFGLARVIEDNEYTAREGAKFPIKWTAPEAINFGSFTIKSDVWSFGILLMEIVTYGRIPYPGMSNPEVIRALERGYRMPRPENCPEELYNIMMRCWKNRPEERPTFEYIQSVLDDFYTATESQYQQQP
# Sequence of Tyrosine-protein kinase Fyn (Homo sapiens) (P06241 2-537 limits assumed): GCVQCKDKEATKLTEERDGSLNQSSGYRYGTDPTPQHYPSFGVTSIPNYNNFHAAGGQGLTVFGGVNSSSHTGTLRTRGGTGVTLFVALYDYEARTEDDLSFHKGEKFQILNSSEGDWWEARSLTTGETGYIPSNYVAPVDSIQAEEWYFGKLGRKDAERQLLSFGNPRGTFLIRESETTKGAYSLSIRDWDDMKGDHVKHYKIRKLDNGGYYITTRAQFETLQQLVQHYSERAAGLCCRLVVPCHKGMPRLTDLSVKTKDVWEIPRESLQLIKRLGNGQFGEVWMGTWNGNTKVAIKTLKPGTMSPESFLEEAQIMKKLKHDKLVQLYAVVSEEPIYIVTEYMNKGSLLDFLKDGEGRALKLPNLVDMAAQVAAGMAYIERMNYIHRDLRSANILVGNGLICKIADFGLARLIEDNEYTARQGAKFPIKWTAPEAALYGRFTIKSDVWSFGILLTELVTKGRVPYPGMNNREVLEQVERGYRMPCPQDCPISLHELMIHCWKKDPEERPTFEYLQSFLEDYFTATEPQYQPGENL
SMILES,inhibition [1] [%],inhibition [2] [%],inhibition [3] [%],inhibition [4] [%],inhibition [5] [%],inhibition [6] [%],inhibition [7] [%],inhibition [8] [%],inhibition [9] [%],inhibition [10] [%],inhibition [11] [%],inhibition [12] [%],inhibition [13] [%],inhibition [14] [%],inhibition [15] [%],inhibition [16] [%],inhibition [17] [%],inhibition [18] [%],inhibition [19] [%],inhibition [20] [%]
Cc1cc(-c2ccccn2)cc(C)c1/C=C/c1cncc(-c2nn[nH]n2)c1,9.92,7.16,17.3,16.5,10.9,5.7,5.57,0.66,2.24,0.82,0.66,4.47,3.3,2.08,2.43,0.16,0.72,3.45,14.2,4.89
NS(=O)(=O)c1cccc(-c2cc3ccncc3cc2OCc2ccccc2)c1,4.87,7.87,11.1,9.68,10.4,2.6,4.4,2.82,1.54,1.77,3.72,0.51,2.7,1.82,0.92,-0.33,0.81,13.4,17.1,6.67
COC(=O)Nc1nc2cc(Oc3ccc(NC(=O)Nc4cccc(Br)c4)cc3)ccc2[nH]1,9.52,6.2,6.79,3.08,2.4,1.48,5.63,1.82,-1.05,1.01,1.87,5.36,11.8,1.09,3.06,-0.45,1.27,–,–,84.5
c1ccc(Nc2ncc(-c3ccccc3)o2)cc1,15.1,6.83,13.3,7.16,5.2,4.8,6.98,2.31,2.61,0.38,1.67,8.4,8.08,1.08,1.6,-1.29,-1.89,4.68,19.8,30.9
Cc1ccc(NC(=O)CC2CC2)cc1-c1ccc(C(=O)NCC2CC2)cc1,5.9,9,10.3,1.36,2.09,2.71,5.25,2.99,3.28,1.08,1.47,1.27,6.97,1.47,5.47,-0.78,2.17,9.88,12.3,3.18
CN(C)C(=O)O[C@H]1CN[C@H](C#Cc2cc3ncnc(Nc4ccc(OCc5cccc(F)c5)c(Cl)c4)c3s2)C1,1.7,4.49,10.5,3.22,2.88,4.02,3.06,0.79,1.4,1.49,1.42,2.35,4.66,1.84,1.89,-0.68,1.63,4.69,9.06,2.32
Cc1ccc(O)cc1Nc1ccnc2ccc(S(C)(=O)=O)cc12,94.1,87.2,89.9,4.41,3.85,6.63,8.39,3.29,3.19,1.1,1.21,3.67,11.8,1.33,2.12,-1.23,0.26,70.1,71.1,13.2
CCOc1nccc2c1nc(-c1nonc1N)n2CC,3.27,4.58,11.4,7.26,7.09,0.75,-1.17,1.03,2.48,1.74,3.31,6.31,18.7,1.55,1.18,0.47,4.71,9.84,23.8,3.38
NS(=O)(=O)c1ccc(NC=C2C(=O)Nc3ccc4ncsc4c32)cc1,26.5,12.2,43.8,12.2,26.7,6.96,29.7,3.96,6.03,2.7,15.1,9.37,50.7,2.72,23.6,22.7,63.7,60.5,71,68.4
N#Cc1c(NC(=O)c2ccccc2F)sc2c1CCCC2,3.17,-1.54,0.95,-4.1,0.01,1.34,-1.12,-1.06,-1.27,-1,0.32,0.4,-1.49,-0.7,-1.01,-1.04,2.45,-3.31,-0.36,-4.4
Nc1nccc(-c2c(-c3ccc(F)cc3)nn3cc(C(F)(F)F)ccc23)n1,2.33,-0.1,-0.25,-1.56,1.35,1.38,2.01,1.17,1.01,-1.78,0.43,-0.26,1.9,-0.24,-1.98,-1.7,-0.29,0.31,0.56,-1.06
Cc1ccc(Nc2ccnc(Nc3cccc(C(N)=O)c3)n2)cc1O,89.4,58.8,83.5,-3.28,17.2,3.53,13.7,2.88,3.49,-2.42,0.3,5.16,32.7,5.29,45.8,-4.07,14,76.9,90.7,8.57
CS(=O)(=O)CCNCc1nc(-c2ccc3ncnc(Nc4ccc(OCc5cccc(C(F)(F)F)c5)cc4)c3c2)cs1,3.35,3.91,5.68,4.43,3.36,1.31,3.15,-0.71,1.53,1.21,2.53,1.05,3.96,1.09,3.08,-0.8,1.6,2.88,9.28,1.96
N#Cc1cccc(Nc2nccc(-c3cnn4ncccc34)n2)c1,39.2,7.16,35.9,8.04,38.2,9.03,40.9,3.98,10.8,2.91,21.1,2.54,14.9,2.15,22.1,5.73,36.2,12.1,43.9,78.3
